# Screening data from PubChem.
# Hits are enriched below; roughly 10% of the tested compounds scored in any of these assays.
# NPR1 antag: human Npr1 receptor antagonism; P16066; HEK293 hNpr1 GloSensor cGMP, ANP-stimulated luminescence; Potency, µM (highest dose often 46.3 µM), hits mostly inhibitors; 76,000 compounds, 1.6% hits; calls by dose curve; note: nearly all actives have a fitted effect of over 60% in size
#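 Compound pre-incubated 30 min at room temperature on GloSensor-loaded HEK293 cells stably carrying hNpr1 and the pGS-40F cGMP biosensor. Stimulation uses hNppA at 0.1 nM final; luminescence is taken at baseline and 20 min post-agonist.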
# GPT2 inh: GPT2 alanine aminotransferase inhibition. Recombinant GPT2, coupled pyruvate oxidase/HRP Amplex Red fluorescence. 100,000 compounds, 0.25% hits. Potency, µM (doses to about 57.7 µM), usual class: inhibitors; note: nearly all actives have a fitted effect of over 60% in size
#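 Inhibition is scored from Amplex Red fluorescence generated when pyruvate oxidase and HRP act on pyruvate released by GPT2. Reactions contain 10ng/uL enzyme, 250uM a-KG and 2mM L-alanine and run 30 min at room temperature.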
# HEK cytotox: kills HEK 293 cells | HEK 293 viability, ATP luminescence (CellTiter-Glo), 48-72 h | 94,000 compounds, 6.6% hits | Potency, µM (top dose mostly 115 µM), actives largely listed as inhibitors; note: nearly all actives have a fitted effect of over 60% in size
#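 Luminescence from cellular ATP, measured with CellTiter-Glo, indicates HEK 293 viability. Cells plated at 250 cells/well are treated with compound for 48 or 72 hr at 37 degree Celsius before reagent addition.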
# NIH3T3 tox: NIH 3T3 cell cytotoxicity | NIH 3T3 viability, CellTiter-Glo ATP luminescence, 48-72 h | Potency, µM (titrated, usually from 96.7 µM), usual class: inhibitors | 94,000 compounds, 4.3% hits; note: nearly all actives have a fitted effect of over 55% in size
#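 Luminescent ATP readout (CellTiter-Glo, 10 min RT) after 48 or 72 hr compound exposure of NIH 3T3 cells seeded at 400 cells/well in 1536-well format; quantitative HTS.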
# FLuc inh: Photinus pyralis luciferase inhibition | P08659 | purified P. pyralis luciferase, luminescence, biochemical | Potency, µM (doses to about 115 µM), most hits filed as inhibitors | 76,000 compounds, 2.5% hits | AID 1347043; note: nearly all actives have a fitted effect of over 65% in size
# Target sequence (P08659 whole entry, looked up): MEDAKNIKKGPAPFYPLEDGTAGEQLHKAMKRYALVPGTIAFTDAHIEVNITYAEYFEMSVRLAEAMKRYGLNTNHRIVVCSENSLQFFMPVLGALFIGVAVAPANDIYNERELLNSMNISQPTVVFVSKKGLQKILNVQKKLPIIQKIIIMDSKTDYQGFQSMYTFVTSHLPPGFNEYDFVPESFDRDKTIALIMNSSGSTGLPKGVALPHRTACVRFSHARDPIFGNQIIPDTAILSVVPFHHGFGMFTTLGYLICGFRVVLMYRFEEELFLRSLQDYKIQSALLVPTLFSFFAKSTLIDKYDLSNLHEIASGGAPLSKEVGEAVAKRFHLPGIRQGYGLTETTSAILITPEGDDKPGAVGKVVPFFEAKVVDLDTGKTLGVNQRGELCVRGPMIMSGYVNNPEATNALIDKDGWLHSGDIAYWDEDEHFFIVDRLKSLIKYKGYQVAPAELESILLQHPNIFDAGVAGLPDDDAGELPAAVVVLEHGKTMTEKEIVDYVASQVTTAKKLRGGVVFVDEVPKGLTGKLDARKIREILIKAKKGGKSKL
#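 Cell-free enzyme assay, 10nM P. pyralis luciferase, luciferin and ATP each at 10uM. Inhibition profiled over a 6-point titration, read as luminescence.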
# A number is an active result; – = inactive; ? = inconclusive; · = not tested or not shown; [ ] = remark or other dose. Unless noted, calls come from the whole dose curve; as a rule, active = well fitted curve in the direction sought with a large enough effect; inconclusive = small, poorly fitted or top-dose-only effect, or another doubt; inactive = no such curve, though single readings can be large; an effect the other way counts as inactive or inconclusive.
SMILES,NPR1 antag,GPT2 inh,HEK cytotox,NIH3T3 tox,FLuc inh
COCCNc1nc(-c2c(C)noc2C)cc2cc(C(C)C)oc12,–,–,70.8µM,?,–
c1cc(-c2cc3c(ccn3Cc3ccncc3)c(N3CCOCC3)n2)c2cn[nH]c2c1,–,–,89µM,14µM,–
COc1ccc(-c2cnc3[nH]cc(CC(=O)NCc4cccnc4)c3c2)cc1OC,–,–,?,15.8µM,–
O=C(Nc1cccc(F)c1)N1CCc2c(c3ccccc3n2CC2CC2)C1,–,?,44.7µM,25.1µM,–
CCCCCNC(=O)CC(c1cccc(OC)c1OC)c1c[nH]c2c(CC)cccc12 (configuration not stated),–,–,44.7µM,?,–
COCCn1c(=O)c(C(=O)NCC(F)F)nc2cccnc21,·,–,–,–,·
O=C1NC(=NC2CCCC2)C2(CCN(CC3CC3)C2)N1c1cccnc1 (configuration not stated),·,–,–,?,·
CN1CC(=O)N(c2cccnc2)Cc2c1ncnc2N1CCCCC1,–,–,–,–,–
Cn1ccnc1CN1C(=O)CO[C@H]2CN(CCCc3ccccc3)C[C@H]21,–,–,?,112µM,–
O=C(Nc1ccc(Cl)nc1)c1ccc2ccnn2c1,–,–,?,–,?
Cc1ccc(Nc2ccnc(N3CCC(NC(=O)c4ccc(C)cc4)CC3)n2)cc1,·,–,?,?,·
COc1ccc(NC(=O)Nc2cccn3nc(C)nc23)cc1,–,?,?,?,17.8µM
COc1ccccc1-c1cc(C(=O)NCCc2ccc(F)cc2)nn2cccc12,·,–,35µM,?,·
COc1ccc(-n2nc(C)c([C@H]3C=C[C@@H](OC(=O)Nc4ccc(Br)cc4)C3)c2C)cc1,11µM,–,?,?,35µM
CCOC(=O)C1CCCN(C(=O)c2cn3cc(-c4ccc(F)cc4)sc3n2)C1 (configuration not stated),·,–,–,–,·
CC(C)c1nc2c(c(-c3ccc(Cl)cc3)n1)CCN([S+](=O)([O-])c1cccs1)CC2,·,–,?,–,·
Clc1ccc(Oc2cccc(CN3CCN(C4CCNC4)CC3)c2)cc1 (configuration not stated),–,–[11.5 µM],28.2µM,28.2µM,–
O=C(Nc1cccc(-c2ccc(N3CCOCC3)nn2)c1)Nc1ccccc1C(F)(F)F,–,–,?,?,2.2µM
C[S+](=O)([O-])CCn1ncc2cc(OCC3CCN(Cc4cccs4)CC3)ccc21,–,–,?,?,63.1µM
CN1Cc2ccc(Nc3ccccc3)nc2C(C)(C(=O)NCCc2ccccn2)C1 (configuration not stated),–,?,?,?,–
COc1ccccc1C(=O)N1CCN(CCn2nc3n(c2=O)CCCC3)CC1,·,·,–,–,·
CCOC(=O)C1(Cc2cccc(OC)c2)CCCN(C(=O)CCn2ccnc2C)C1 (configuration not stated),–,?,–,–,–
COc1cccc(C(=O)N2CCCC(c3nn(-c4ccccn4)c(=O)[nH]3)C2)c1 (configuration not stated),·,–,–,–,·
CS(=O)(=O)NCCc1ccc(CC2CCN(C(=O)COc3ccc(F)cc3)CC2)cc1,·,–,?,?,·
COc1ccc(CC(=O)Nc2ccc([C@@H](O)[C@H]3COCC(=O)N3CC3CCCCC3)cc2)cc1,–,–,?,?,–
SMILES,NPR1 antag,GPT2 inh,HEK cytotox,NIH3T3 tox,FLuc inh
COc1ccc(OCC2(C)COc3ccc(C(=O)NCc4ccco4)cc3N2)cc1 (configuration not stated),?,–,?,?,–
COC(=O)CNC(=O)c1cc(-c2cccc(C(F)(F)F)c2)c2cccn2n1,·,–,?,?,·
CCc1nc(-c2ccc(OC3CCN(C(=O)c4sc(C)nc4C)C3)cc2)no1 (configuration not stated),–,–,45µM,?,–
Cc1cccc(N(C)C(=O)Cn2c(-c3cccc(Cl)c3)nc(C)c(CCO)c2=O)c1,–,–,35µM,?,–
O=C(C1CC1)N1CCCN(c2ccc3nnc(C4CC4)n3n2)CC1,·,·,–,–,·
CC1(COCC2CC2)COc2ccc(C(=O)Nc3ccc4[nH]ccc4c3)cc2N1 (configuration not stated),?,–,?,45µM,16µM
c1ccc(-c2ccnc(NCC3OCCc4ccccc43)n2)nc1 (configuration not stated),–,–,39.8µM,?,44.7µM
COc1cccc(-c2cc(C(=O)NCc3ccccn3)c3cnn(C)c3n2)c1,·,·,79.4µM,?,·
O=C(NCCO)c1ccc(-c2ncc3cnc(C4=CCOCC4)cn23)cc1,–,–,–,?,–
COc1ccccc1-c1cc(C(=O)Nc2ccc(Cl)cc2)c2cnn(C)c2n1,·,·,22µM,?,·
CC(C)c1ccccc1Cc1cc(C(=O)Nc2ccc(S(=O)(=O)c3ccccc3C(C)(C)C)cc2)c(O)c(O)c1O,·,27µM,·,·,·
COc1ccccc1-c1[nH]nc2ncc(C(=O)NCCc3ccccn3)nc12,–,–,63.1µM,?,–
Cc1ccc(C2Cn3nnc(C(=O)N4CCC(C(=O)NCc5cccc(F)c5)CC4)c3CO2)cc1 (configuration not stated),–,–,–,–,35µM
COc1ccc(C(C)NC(=O)c2c(C)oc3ccn(Cc4cccc(F)c4)c(=O)c23)cc1 (configuration not stated),–,–,31.6µM,?,–
CO[C@H]1CN(C2CCN(C(=O)CCC3CCCC3)CC2)[C@H]1c1ccncc1,·,–,?,–,·
Cc1nn2c(c1-c1ccccc1OCc1ccccc1)N(C(=O)C1CCOCC1)CCC2,–,?,?,?,–
O[C@@H]1C[C@@H](c2nc(-c3ccc(OC(F)(F)F)cc3)no2)N(C2CCOCC2)C1,–,?,?,?,40µM
CC1(C)[C@H](Cc2cc(CN3CCCCC3)on2)C[C@@H]1NC(=O)c1ccco1,–,–,?,?,–
COc1ccc(-c2noc(Nc3cc(OC)c(OC)c(OC)c3)n2)cc1OC,–,–,22.4µM,?,–
CC(C)(C)C(=O)Nc1cnc(-c2cccnc2)nc1,–,–,–,–,28.2µM
O=C1CO[C@H]2CCN(Cc3ccccc3)CC[C@@H]2N1CCc1cccnc1,–,–,?,–,–
COc1ccc(-c2c(C(=O)NC3CCCCC3)nc3sccn23)cc1,·,–,?,–,·
COc1ccccc1NC(=O)c1cc2c(N3CCSCC3)nc(C)cn2n1,–,–,50.1µM,–,–
Cc1ccc(Nc2ccnc(N3CCC(NC(=O)NC4CCCC4)CC3)n2)cc1,·,–,–,–,·
